The text below walks through data of PubChem BioAssay (NCATS).

Results filed as inconclusive are left out. Where a call stands in place of a potency, no number is given. Calls of active or inactive are those of the source. Calls come from the whole dose curve; as a rule, active = well fitted inhibition curve with a large enough effect; inconclusive = small, poorly fitted or top-dose-only effect; inactive = no such curve, though single readings can be large or run the other way.

The assay addresses Retinaldehyde dehydrogenase 3 (Homo sapiens) (UniProt P47895). Kind of assay: qHTS for Inhibitors of the Aldehyde Dehydrogenase Family (ALDH1A3) Primary screen (AID 2061315). Conditions: ALDH inhibition qHTS; series mostly up to 56 µM. (In general: Quantitative high-throughput screening tests each substance at several concentrations.)
With `CC(CCC1C(C(=O)O)=CC(=O)CC1(C)C)O[C@@H]1O[C@H](CO)[C@@H](O)[C@H](O)[C@H]1O` (stereo not given in full), the Potency entry was “inactive”.

Regarding `CC1=C2CC(O)(C(C)(C)O)C(O[C@@H]3O[C@H](CO)[C@@H](O)[C@H](O)[C@H]3O)CC(C)C2CC1=O` (stereo not given in full), the Potency entry was “inactive”. For `CCCC(=O)Nc1cccc(NC(=O)c2ccccc2Br)c1`, the Potency entry was “inactive”. Regarding `O=C(c1ccc(Cl)cc1)N1CCN(c2ccnc3cc(Cl)ccc23)CC1`, the Potency entry was “inactive”.

Consider `COC(=O)[C@H](Cc1ccc([N+](=O)[O-])cc1)NC(=O)c1cccc2ccccc12`, for which the Potency entry was “inactive”. Consider `C/C=C1\[C@H](O[C@@H]2O[C@H](CO)[C@@H](O)[C@H](O)[C@H]2O)OC=C(C(=O)O)[C@H]1CC(=O)OCCc1ccc(O)cc1`, for which the Potency result is “inactive”. With `Cc1cc(CNC(=O)c2cc(C(=O)NCc3ccc(F)c(C)c3)ncn2)ccc1F`, the Potency result is “inactive”. Take `COC1CC(O[C@H]2CC[C@@]3(C)C(=CC[C@]4(O)C3[C@H](O)[C@@H](O)[C@]3(C)[C@@H]([C@H](C)O)CC[C@@]34O)C2)OC(C)C1OC1CC(OC)C(OC2CC(OC)C(OC3OC(C)C(OC4OC(CO)C(O)C(O)C4O)C(OC)C3O)C(C)O2)C(C)O1` (stereo not given in full): the Potency result is “inactive”. Take `COc1ccc(/C=C/C(=O)O[C@H]2[C@@H]3C=CO[C@@H](O[C@@H]4O[C@H](CO)[C@@H](O)[C@H](O)[C@H]4O)[C@@H]3[C@@]3(CO)O[C@@H]23)cc1O`: the Potency entry is “inactive”. For `NC[C@H]1CCC[C@@H](CNC(=O)[C@@H](Cc2c[nH]c3ccccc23)NC(=O)N2CCC3(C=Cc4ccccc43)CC2)C1`, the Potency entry was “inactive”.
